# Experimental data as given in PMC11006913.
# Numbering of substitutions follows the chain as printed.
# Assays:
# Test in all cases: PBM; 200 nM protein, PBS
# Conditions in all cases: dsDNA, one strand shown
# SIX6 [1] = target: T1, SIX6 (Homo sapiens, UniProt O95475 114-200, L167I)
# T1 sequence: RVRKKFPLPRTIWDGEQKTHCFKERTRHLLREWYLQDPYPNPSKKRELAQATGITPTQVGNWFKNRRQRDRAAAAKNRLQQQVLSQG
# SIX6 [2] = target: T2, SIX6 (Homo sapiens, UniProt O95475 114-200, H141N)
# T2 sequence: T1 sequence with H28N, I54L
# SIX6 [3] = target: T3, SIX6 (Homo sapiens, UniProt O95475 114-200, T165P)
# T3 sequence: T1 sequence with T52P, I54L
# SIX6 [4] = target: T4, SIX6 (Homo sapiens, UniProt O95475 114-200, T165G)
# T4 sequence: T1 sequence with T52G, I54L
# SIX6 [5] = target: T5, SIX6 (Homo sapiens, UniProt O95475 114-200, T139Q)
# T5 sequence: T1 sequence with T26Q, I54L
# SIX6 [6] = target: T6, SIX6 (Homo sapiens, UniProt O95475 114-200, L167V)
# T6 sequence: T1 sequence with I54V
# SIX6 [7] = target: T7, SIX6 (Homo sapiens, UniProt O95475 114-200)
# T7 sequence: T1 sequence with I54L
# SIX6 [8] = target: T8, SIX6 (Homo sapiens, UniProt O95475 114-200, L167M)
# T8 sequence: T1 sequence with I54M
# SIX6 [9] = target: T9, SIX6 (Homo sapiens, UniProt O95475 114-200, L143M)
# T9 sequence: T1 sequence with L30M, I54L
# SIX6 [10] = target: T10, SIX6 (Homo sapiens, UniProt O95475 114-200, T165A)
# T10 sequence: T1 sequence with T52A, I54L
# SIX6 [11] = target: T11, SIX6 (Homo sapiens, UniProt O95475 114-200, T165I)
# T11 sequence: T1 sequence with T52I, I54L
# SIX6 [12] = target: T12, SIX6 (Homo sapiens, UniProt O95475 114-200, L143I)
# T12 sequence: T1 sequence with L30I, I54L
# HOXA7 [13] = target: HOXA7 (Homo sapiens, UniProt P31268 116-202)
# Chain of HOXA7 (Homo sapiens, UniProt P31268 116-202) (P31268 116-202): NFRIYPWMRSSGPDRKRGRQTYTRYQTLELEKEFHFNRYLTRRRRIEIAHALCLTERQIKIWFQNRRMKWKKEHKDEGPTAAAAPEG
# PROP1 [14] = target: PROP1 (Homo sapiens, UniProt O75360 56-141)
# Chain of PROP1 (Homo sapiens, UniProt O75360 56-141) (O75360 56-141): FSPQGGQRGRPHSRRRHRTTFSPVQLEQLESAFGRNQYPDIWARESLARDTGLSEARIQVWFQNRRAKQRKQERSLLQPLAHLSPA
# PROP1 [15] = target: PROP1 (Homo sapiens, UniProt O75360 56-141, R99H)
# Chain of PROP1 (Homo sapiens, UniProt O75360 56-141, R99H) (O75360 56-141 R99H): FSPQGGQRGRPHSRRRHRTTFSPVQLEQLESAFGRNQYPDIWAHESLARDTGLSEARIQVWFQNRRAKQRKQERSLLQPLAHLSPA
# PROP1 [16] = target: PROP1 (Homo sapiens, UniProt O75360 56-141, F88S)
# Chain of PROP1 (Homo sapiens, UniProt O75360 56-141, F88S) (O75360 56-141 F88S): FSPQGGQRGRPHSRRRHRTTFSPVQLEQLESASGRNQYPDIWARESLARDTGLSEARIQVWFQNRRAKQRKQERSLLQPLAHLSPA
# HOXA7 [17] = target: HOXA7 (Homo sapiens, UniProt P31268 116-202, W177C)
# Chain of HOXA7 (Homo sapiens, UniProt P31268 116-202, W177C) (P31268 116-202 W177C): as the sequence (P31268 116-202) above, with W62C counted along it
# NKX2-6 = target: T13, NKX2-6 (Homo sapiens, UniProt A6NCS4 118-204, R150C)
# T13 sequence: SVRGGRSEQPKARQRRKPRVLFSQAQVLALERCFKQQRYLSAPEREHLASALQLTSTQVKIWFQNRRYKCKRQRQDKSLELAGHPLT
# HOXD13 [18] = target: HOXD13 (Homo sapiens, UniProt P35453 263-343, T313R)
# Chain of HOXD13 (Homo sapiens, UniProt P35453 263-343, T313R) (P35453 263-343 T313R): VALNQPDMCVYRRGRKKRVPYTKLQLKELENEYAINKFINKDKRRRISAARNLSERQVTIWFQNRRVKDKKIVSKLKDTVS
# HOXD13 [19] = target: HOXD13 (Homo sapiens, UniProt P35453 263-343)
# Chain of HOXD13 (Homo sapiens, UniProt P35453 263-343) (P35453 263-343): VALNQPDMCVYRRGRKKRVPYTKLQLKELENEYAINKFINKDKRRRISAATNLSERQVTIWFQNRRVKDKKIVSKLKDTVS
# HOXD13 [20] = target: HOXD13 (Homo sapiens, UniProt P35453 263-343, T313A)
# Chain of HOXD13 (Homo sapiens, UniProt P35453 263-343, T313A) (P35453 263-343 T313A): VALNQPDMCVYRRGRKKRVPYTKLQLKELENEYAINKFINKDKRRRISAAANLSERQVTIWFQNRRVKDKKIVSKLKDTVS
sequence,measurement,setting,value
GATCTTCA,binding signal,SIX6 [1],"10.3 upbm affinity estimate (log intensity, higher = more binding, comparable within an allelic series)"
same,binding signal,SIX6 [2],"10.3 upbm affinity estimate (log intensity, higher = more binding, comparable within an allelic series)"
same,binding signal,SIX6 [3],"9.68 upbm affinity estimate (log intensity, higher = more binding, comparable within an allelic series)"
same,binding signal,SIX6 [4],"10.3 upbm affinity estimate (log intensity, higher = more binding, comparable within an allelic series)"
same,binding signal,SIX6 [5],"10.4 upbm affinity estimate (log intensity, higher = more binding, comparable within an allelic series)"
same,binding signal,SIX6 [6],"10.2 upbm affinity estimate (log intensity, higher = more binding, comparable within an allelic series)"
same,binding signal,SIX6 [7],"10.3 upbm affinity estimate (log intensity, higher = more binding, comparable within an allelic series)"
GATCCAAA,binding signal,SIX6 [1],"10.4 upbm affinity estimate (log intensity, higher = more binding, comparable within an allelic series)"
same,binding signal,SIX6 [2],"10.2 upbm affinity estimate (log intensity, higher = more binding, comparable within an allelic series)"
same,binding signal,SIX6 [3],"9.67 upbm affinity estimate (log intensity, higher = more binding, comparable within an allelic series)"
same,binding signal,SIX6 [8],"10 upbm affinity estimate (log intensity, higher = more binding, comparable within an allelic series)"
same,binding signal,SIX6 [9],"10.4 upbm affinity estimate (log intensity, higher = more binding, comparable within an allelic series)"
same,binding signal,SIX6 [4],"10.2 upbm affinity estimate (log intensity, higher = more binding, comparable within an allelic series)"
same,binding signal,SIX6 [5],"10.5 upbm affinity estimate (log intensity, higher = more binding, comparable within an allelic series)"
same,binding signal,SIX6 [10],"10.2 upbm affinity estimate (log intensity, higher = more binding, comparable within an allelic series)"
same,binding signal,SIX6 [6],"10.1 upbm affinity estimate (log intensity, higher = more binding, comparable within an allelic series)"
same,binding signal,SIX6 [7],"10.3 upbm affinity estimate (log intensity, higher = more binding, comparable within an allelic series)"
same,binding signal,SIX6 [11],"10.2 upbm affinity estimate (log intensity, higher = more binding, comparable within an allelic series)"
ATACAGAT,binding signal,SIX6 [1],"10.7 upbm affinity estimate (log intensity, higher = more binding, comparable within an allelic series)"
same,binding signal,SIX6 [2],"10.6 upbm affinity estimate (log intensity, higher = more binding, comparable within an allelic series)"
same,binding signal,SIX6 [3],"10 upbm affinity estimate (log intensity, higher = more binding, comparable within an allelic series)"
same,binding signal,SIX6 [8],"10.5 upbm affinity estimate (log intensity, higher = more binding, comparable within an allelic series)"
same,binding signal,SIX6 [9],"10.7 upbm affinity estimate (log intensity, higher = more binding, comparable within an allelic series)"
same,binding signal,SIX6 [12],"10.3 upbm affinity estimate (log intensity, higher = more binding, comparable within an allelic series)"
same,binding signal,SIX6 [4],"10.7 upbm affinity estimate (log intensity, higher = more binding, comparable within an allelic series)"
same,binding signal,SIX6 [5],"10.8 upbm affinity estimate (log intensity, higher = more binding, comparable within an allelic series)"
same,binding signal,SIX6 [10],"10.5 upbm affinity estimate (log intensity, higher = more binding, comparable within an allelic series)"
same,binding signal,SIX6 [6],"10.5 upbm affinity estimate (log intensity, higher = more binding, comparable within an allelic series)"
same,binding signal,SIX6 [7],"10.6 upbm affinity estimate (log intensity, higher = more binding, comparable within an allelic series)"
same,binding signal,SIX6 [11],"10.5 upbm affinity estimate (log intensity, higher = more binding, comparable within an allelic series)"
ATCCAATA,binding signal,SIX6 [1],"10.4 upbm affinity estimate (log intensity, higher = more binding, comparable within an allelic series)"
same,binding signal,SIX6 [2],"10.3 upbm affinity estimate (log intensity, higher = more binding, comparable within an allelic series)"
same,binding signal,SIX6 [8],"10.2 upbm affinity estimate (log intensity, higher = more binding, comparable within an allelic series)"
same,binding signal,SIX6 [9],"10.3 upbm affinity estimate (log intensity, higher = more binding, comparable within an allelic series)"
same,binding signal,SIX6 [4],"10.4 upbm affinity estimate (log intensity, higher = more binding, comparable within an allelic series)"
same,binding signal,SIX6 [5],"10.5 upbm affinity estimate (log intensity, higher = more binding, comparable within an allelic series)"
same,binding signal,SIX6 [10],"10.4 upbm affinity estimate (log intensity, higher = more binding, comparable within an allelic series)"
same,binding signal,SIX6 [6],"10.2 upbm affinity estimate (log intensity, higher = more binding, comparable within an allelic series)"
same,binding signal,SIX6 [7],"10.3 upbm affinity estimate (log intensity, higher = more binding, comparable within an allelic series)"
same,binding signal,SIX6 [11],"10.2 upbm affinity estimate (log intensity, higher = more binding, comparable within an allelic series)"
CCCCCTTC,binding signal,HOXA7 [13],"7.86 upbm affinity estimate (log intensity, higher = more binding, comparable within an allelic series)"
same,binding signal,PROP1 [14],"6.16 upbm affinity estimate (log intensity, higher = more binding, comparable within an allelic series)"
same,binding signal,PROP1 [15],"5.96 upbm affinity estimate (log intensity, higher = more binding, comparable within an allelic series)"
same,binding signal,PROP1 [16],"5.76 upbm affinity estimate (log intensity, higher = more binding, comparable within an allelic series)"
same,binding signal,HOXA7 [17],"8.09 upbm affinity estimate (log intensity, higher = more binding, comparable within an allelic series)"
GATCCCCC,binding signal,SIX6 [3],"9.3 upbm affinity estimate (log intensity, higher = more binding, comparable within an allelic series)"
GGATCACA,binding signal,SIX6 [9],"10.9 upbm affinity estimate (log intensity, higher = more binding, comparable within an allelic series)"
CCCCAGGC,binding signal,NKX2-6,"9.25 upbm affinity estimate (log intensity, higher = more binding, comparable within an allelic series)"
same,binding signal,HOXD13 [18],"9.43 upbm affinity estimate (log intensity, higher = more binding, comparable within an allelic series)"
same,binding signal,HOXD13 [19],"9.37 upbm affinity estimate (log intensity, higher = more binding, comparable within an allelic series)"
same,binding signal,HOXD13 [20],"9.53 upbm affinity estimate (log intensity, higher = more binding, comparable within an allelic series)"
